# Test results as given in PubChem BioAssay AID488895 (Broad Institute, 2010).
# Where “and” joins values, the source holds several entries; their conditions need not be identical. Equal values may be shown once. The campaign covered roughly 340,000 compounds. About 120 (0.035%) were called active. For the sample, actives were picked, then their nearest neighbours and some compounds at random. Unmarked numbers belong to inactive results.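 How the source made its calls: active means mean replicate inhibition at least 50% and at least half of replicates individually reaching 50%; inconclusive means only one of the two criteria met; inactive means neither criterion met.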
# Assay: blockers of twin-arginine translocation in E. coli – MC4100, TorA-mCherry reporter, fluorescence, single point, primary screen (AID 488895);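 further: exported cargo escapes ClpAP degradation while cytoplasmic cargo is degraded and loses fluorescence; 0% = median of neutral control wells and 100% = median of NaSCN control wells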
# Details: E. coli MC4100 TorA-mCherry Tat export, at 10 µM, active compounds read high
row,SMILES,inhibition
1,CCc1nnc(NS(=O)(=O)c2ccc(NC(=S)NC(=O)/C=C/c3cccs3)cc2)s1,3.92%
2,COCCN1C(=O)C(=O)/C(=C(/O)c2ccc(S(=O)(=O)N3CCCCC3)cc2)C1c1ccc(OC)c(OC)c1 (centres undefined),-4.83%
3,CCCCCCCCCCCCC(NC(C)=O)(C(=O)OCC)C(=O)OCC,7.11%
4,COc1cc(C(=O)N2CCN(C/C=C/c3ccccc3)CC2)cc(OC)c1C,6.19%
5,O=C1C=C(c2cccc(Br)c2)C[C@@H](c2ccc(F)cc2)C1,18.1%
6,O=C(NCc1ccco1)c1ccc(NS(=O)(=O)c2cccc([N+](=O)[O-])c2)cc1,-12.7%
7,CC1(C)O[C@@H]2[C@H](O1)[C@@H](COS(=O)(=O)O)O[C@H]2n1ccc(=O)[nH]c1=O,-1.01%
8,COc1ccccc1NC(=S)N1CCN(c2ccc(F)cc2)CC1,1.21%
9,CCCCCCn1cc(C(=O)O)c(=O)c2cc(F)c(N3CCCCC3)cc21,4.11%
10,CC1Sc2ccc(C(=O)NCc3ccccc3Cl)cc2NC1=O (centres undefined),-5.09%
11,COC(=O)c1cc2n(n1)CCCNC2=O,-2.39%
12,CCC(C)(C(=O)NC1CCCCC1)N(C)C(=O)c1ccc2c(c1)OCO2 (centres undefined),4.87%
13,Cn1c(SCC(=O)N2CCCC2)nnc1-c1ccc2c(c1)OCO2,-0.749%
14,Cc1noc(C)c1CCC(=O)O,1.5%
15,Cc1cc(C(F)F)n2nc(C(=O)Nc3ccc(S(=O)(=O)NC45CC6CC(CC(C6)C4)C5)cc3)nc2n1,10.1%
16,COc1ccc(N(CC(=O)NCc2ccc(F)cc2)C(=O)CCC(=O)Nc2nccs2)cc1,2.29%
17,Cc1ccc(/C=N/NC(=O)COc2ccccc2-c2ccccc2)cc1,0.565%
18,CCCNC(=O)N1CCC(c2ccc3c(c2)OCO3)CC1,3.31%
19,O=C(CCc1[nH]c2ccccc2c1Sc1ccccc1)N(CCO)CCO,-4.7%
20,CCCn1c(C)cc(/C=C(\C#N)C(=O)OCC(=O)N(C)c2c(N)n(Cc3ccccc3)c(=O)[nH]c2=O)c1C,11%
21,COCCCNC(=O)C1CC(=O)N(CCc2ccccc2)C1 (centres undefined),4.61%
22,COc1c(N2CCN(C(=S)Nc3ccccc3F)C(C)C2)c(F)cc2c(=O)c(C(=O)O)cn(C3CC3)c12 (centres undefined),91.3% (active)
23,Cn1c(SCC(=O)N2CCCCC2)nc2c(c1=O)SCC2,1.18%

row,SMILES,inhibition
1,CCOC(=O)c1sc2nc(C)nc(SCC(N)=O)c2c1C,-4.58%
2,C=CCSC(CC)(CC)C(N)=O,-4.28%
3,COc1cc(OC)cc(C(=O)NC2CCN(C(=O)N3c4ccccc4Sc4ccccc43)CC2)c1,9.12%
4,O=C(c1cc2ccccc2s1)N1CCN(c2ccccn2)CC1,-5.47%
5,CCn1c(SCC(=O)c2ccc(Cl)s2)nnc1-c1cccs1,-0.241%
6,Nc1nc(Sc2ncccc2[N+](=O)[O-])n[nH]1,-8.21%
7,COC(=O)c1cc(NC(=O)CC2C(=O)NCCN2C(=O)c2ccc(F)cc2)cc(C(=O)OC)c1 (centres undefined),-6.39%
8,CCn1ccnc1CN(C)C(=O)c1ccc2nc(Cc3ccc(OC)cc3)oc2c1,-0.56%
9,COc1ccc(CNC(=O)C(NS(=O)(=O)c2cccc3nsnc23)C(C)C)cc1 (centres undefined),-12.3%
10,CCCOc1ccc2c3c(c(=O)oc2c1OCCC)CCC3,14.7%
11,COc1cc(C2C(C#N)=C(C)NC3=C2C(=O)CC(C)(C)C3)ccc1O (centres undefined),4.04%
12,COc1ccc(-c2nonc2NC(=O)c2oc3ccc(F)cc3c2C)cc1OC,-6.3%
13,CC1CN(C(=S)Nc2ccccc2F)CC(C)O1 (centres undefined),6.69%
14,COc1cccc(-c2ccc(SCC(=O)N3CCN(c4ccccc4)CC3)nn2)c1,2.75%
15,CN1CC(=O)N=C1N,-7.3% and -13.2%
16,O=C(NC(=S)NC1CCSC1=O)c1ccccc1F (centres undefined),-9.37%
17,CCSc1sc(CC)cc1C=O,-5.06%
18,Cc1ccc(SCC(=O)c2cc(C)c(OC(=S)N(C)C)c(C)c2)cc1,5.72%
19,Cc1ccc(NC(=S)N(CCN(C)C)Cc2cccs2)cc1C,-0.631%
20,O=C(NC(C(=O)NCCN1CCOCC1)C12CC3CC(CC(C3)C1)C2)C1CCCCC1 (centres undefined),6.49%
21,Cc1nc(C(=O)N2CCCC(C(=O)c3ccc(Cl)cc3)C2)cs1 (centres undefined),0.604%
22,O=C(NCCCN1CCN(c2ccc(F)cc2)CC1)Nc1ccc([N+](=O)[O-])cc1,10.8%
23,O=C(COc1coc(CN2CCN(c3ccccc3)CC2)cc1=O)N1CCc2ccccc21,-5.1%

row,SMILES,inhibition
1,NC(=O)CCC(NS(=O)(=O)c1ccc(Cl)cc1)C(=O)NCc1ccccc1Cl (centres undefined),-7.83%
2,CC1CCCN(C(=O)c2ccc3c(c2)C(=O)N(CCC2=CCCCC2)C3=O)C1 (centres undefined),5.37%
3,CCn1c(CC(=O)Nc2ccccc2)nnc1SCC(=O)N1CCOCC1,-5.24%
4,NS(=O)(=O)c1cc(C(=O)OCC(=O)NNC(=O)c2ccccc2)ccc1Cl,-3.95%
5,COc1ccc(C(=O)NCc2ccccc2C)cc1S(=O)(=O)NC1CCCC1,-5.16%
6,COC(=O)C1CCN(CC(N)=O)CC1,-3.53%
7,CC(NC(=O)COc1cccnc1[N+](=O)[O-])c1ccc(Cl)cc1Cl (centres undefined),-4.49%
8,O=C(/C=N/O)Nc1ccccc1,1.32%
9,O=C(Nc1nnc(C2=COCCO2)o1)c1ccc([N+](=O)[O-])s1,-7.65%
10,COc1cc(NS(=O)(=O)c2ccc(NC(=O)c3ccc([N+](=O)[O-])cc3)cc2)ncn1,-6.48%
11,CC(C#N)OC(=O)c1cccnc1SCC(=O)Nc1ccc2c(c1)OCO2 (centres undefined),-6.97%
12,NC(=O)C[C@@H]1NC(=O)CNC(=O)c2cc([N+](=O)[O-])cc(I)c2NCCC(C(N)=O)NC1=O (some centres undefined),-3.55%
13,COCCNc1nc(N)c([N+](=O)[O-])c(NCCO)n1,-3.96%
14,O=C(NCC(=O)N(Cc1cccs1)C(C(=O)NC1CCCCC1)c1ccco1)c1cccs1 (centres undefined),7.02%
15,COc1ccccc1CNS(=O)(=O)c1c(C)[nH]c(C)c1C(=O)N1CCCCC1,-2.57%
16,COC(CCN(C)C)(c1ccccc1)c1ccccc1,-2.82%
17,CC1(C)C(=O)C2(CCCCC2)C(=O)OC1c1cccs1 (centres undefined),3.17%
18,CCn1cc(/C=C(\NC(=O)c2cc(OC)c(OC)c(OC)c2)C(=O)N2CCN(C)CC2)c2ccccc21,6.75%
19,C=CCCC(=O)N1C[C@H]2CON(C)[C@H]2C[C@H]1c1cccc(Nc2ccccc2)c1,1.87%
20,CC(=O)N1CCSc2ccc(S(=O)(=O)N3CCC(C)CC3)cc21,2.03%
21,Cc1cccc(NS(=O)(=O)c2cc(Cl)ccc2Cl)n1,1.57%
22,O=C(COC(=O)c1ccc(N2CCCC2=O)cc1)c1ccc(OC(F)F)cc1,6.18%
23,CC1CCCCC1NC(=O)Cn1c(=O)cnc2ccccc21 (centres undefined),2.53%

row,SMILES,inhibition
1,C=CCn1c(SCc2c(C(=O)OC)sc(N)c2C(=O)OC)nnc1-c1ccc(Cl)cc1,0.305%
2,CCCCNC(=O)c1cn(CC)c2cc(N3CCN(C(=O)c4ccco4)CC3)c(F)cc2c1=O,-4.43%
3,CCn1cc(S(=O)(=O)c2cccc(C)c2)c(=O)c2cc(F)c(N3CCN(C)CC3)cc21,-3.59%
4,CCN(CC)c1ccc(C(=O)c2cnc(/N=C/N(C)C)s2)cc1,12.9%
5,CCOC(=O)N1CCC(N2Cc3cccc(C(=O)Nc4c(C)cccc4CC)c3C2=O)CC1,14.7%
6,CCn1cc(C(=O)NCCC(=O)NCCO)c(=O)c2cc3c(cc21)OCO3,0.475%
7,Cc1cc(N2CCCC2=O)cc(C)c1S(N)(=O)=O,-6.67%
8,CCc1ccc(NC(=O)c2ccc(Cn3cc([N+](=O)[O-])cn3)cc2)cc1,1.09%
9,Cc1cc(C)c(OCCN2CC(C)OC(C)C2)c(Br)c1 (centres undefined),24.1%
10,CC(C)CC(O)C1CCN(C(=O)CCc2nnc(-c3ccc4c(c3)OCO4)o2)CC1 (centres undefined),-2.64%
11,COc1ccc(NC(=O)c2cc([N+](=O)[O-])ccc2NC(=O)CNC2CCCCC2C)c(OC)c1 (centres undefined),3.4%
12,COc1ccccc1NC(=O)COC(=O)Cc1ccc(S(=O)(=O)N2CCCCC2)s1,-5.48%
13,C=CCn1c(SCC(=O)Nc2ccc(NC(C)=O)cc2)nc2sc(C)c(C)c2c1=O,-0.334%
14,CC(=O)N1CCN(CC(c2ccccc2)c2ccccc2)CC1,-7.44%
15,O=C1OCC2=C1C(c1ccc(Cl)cc1)c1cc3c(cc1O2)OCO3 (centres undefined),2.92%
16,C=CCN(CC=C)CCOc1ccccc1[N+](=O)[O-],-4.39%
17,C=C1c2c(Cl)ccc(O)c2C(O)=C2C(=O)[C@]3(O)C(O)=C(C(N)=O)C(=O)[C@@H](N(C)C)[C@@H]3[C@@H](O)C12 (some centres undefined),28.9%
18,CC(CCN1CCN=C1N(C)C)c1ccccc1 (centres undefined),1.28%
19,CCn1cc(C(=O)NCCO)c(=O)c2cc(F)c(N3CCN(C)CC3)cc21,81.4% (active)
20,O=C(/C=C/Nc1ccc(S(=O)(=O)Nc2cnc3ccccc3n2)cc1)c1cccnc1,-0.716%
